Source: the OligoGym collection

Target: CPD
Assay: pooled miR-30 sensor sort-seq; sequence = guide strand
Conditions: shRNA
Note: reference of the scale not given here.

Sequence | sensor-assay potency score (higher = more potent)
TTGACAGTCACATTCTTGGTAA | -0.225
TTAGGTATAGCAACTGTGCTAG | 0.733
TATTTGTGAAGTCTGTATCCAA | 0.0284
TTGATTGAGCAGATGCACCAAA | -0.419
TTGATTCATTGTTTGAATCTGT | 0.522
TTCAACAGCAGTTCTCTTCCAA | 0.56
TTGTTTGTACCTTTATTCCTTC | -0.441
ATAGGTGACACTATAATCCTTC | 0.621
TTAGTGATCTTCGATTCTGTTC | -0.307
TAGTGTTATGAACCAAATCTGT | -0.534
TTTGTAAGTAGTCACTGGGTGA | -0.0209
TTTGTTTGTAAATAGTTCCAGT | 0.147
TTTTGCTTGGTACTTATGCTGG | -0.405
TTTGTTGGAACACAGCATCATC | -1.01
TTCATTAGGATACATATTCTTG | -0.698
TTACACTTATTGAATCTCCTTC | 0.411
TTTCACTCCAATGTGAACCTTT | 0.41
TTGAAGTACAGTCTTTCTCTTG | -0.337
TAGCAGTTGATACAGCCTCTGT | -1.16
TTGGAACACAGCATCATCTGGT | 0.644
TTGCGTAGGATCTGTGATCTGA | 1.11
TTAGGATACATATTCTTGCAAG | -0.612
TATTCTTGCAAGGTCTACCTTG | -0.366
TTGTAAATAGTTCCAGTCCTGC | -0.512
